Results reported in the supplement of paper PMC6522484.
± gives the standard deviation of the averaged measurements.

Experiments:
DLD1 [1] = test: cell viability (CellTiter-Glo) relative to plate median (fraction of plate median); higher = more viable cells; details: 5 µM; treatment time 24 h; reporter: 7TFP
Outline: (§1)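 Values are well luminescence normalised to the plate median, from either a firefly luciferase or a CellTiterGlo readout on parallel plates. The cells, colorectal cancer lines stably transduced with lentiviral 7TFP or TCF4/Wnt firefly luciferase reporters, were treated with library compounds at a final 5 µM for 24 h. The mean of two independent replicates is listed.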

HCT116 = test: as above; details: 5 µM; treatment time 24 h; reporter: TCF4/Wnt
Outline: as §1

SW480 [2] = test: as above; details: 5 µM; treatment time 24 h; reporter: 7TFP
Outline: as §1

DLD1 [3] = test: TCF/Wnt firefly luciferase reporter signal relative to plate median (fraction of plate median); higher = higher Wnt reporter signal; details: 5 µM; treatment time 24 h; reporter: 7TFP
Outline: as §1

SW480 [4] = test: as above; details: 5 µM; treatment time 24 h; reporter: 7TFP
Outline: as §1

SMILES | cell viability (DLD1 [1]) | cell viability (HCT116) | cell viability (SW480 [2]) | TCF/Wnt firefly luciferase reporter signal (DLD1 [3]) | TCF/Wnt firefly luciferase reporter signal (SW480 [4])
COc1ccccc1OCC(O)CO (stereo not given) | 0.953 ± 0.015 | 1.08 ± 0.05 | 1.03 ± 0.052 | 1.09 ± 0.028 | 1.01 ± 0.095
COc1cc2oc3cc(OC)c(OC)c(CC=C(C)C)c3c(=O)c2c(OC)c1CC=C(C)C | 1.03 ± 0.028 | 1.08 ± 0.13 | 1.035 ± 0.0071 | 1.23 ± 0.12 | 1.02 ± 0.06
CCCC(=O)Nc1ncnc2c1ncn2[C@@H]1O[C@@H]2COP(=O)(O)O[C@H]2[C@H]1OC(=O)CCC | 0.945 ± 0.055 | 0.957 ± 0.026 | 0.987 ± 0.0071 | 1.11 ± 0.17 | 1.09 ± 0.014
C[C@@H]1CCCCCCCCC[C@H](OC(=O)CCC(=O)O)C(=O)/C=C/C(=O)O1 | 1.03 ± 0.05 | 1.09 ± 0.11 | 1.02 ± 0.028 | 1.17 ± 0.05 | 1.09 ± 0.014
CN(C)CCC=C1c2ccccc2C=Cc2ccccc21 | 1.02 ± 0.034 | 0.998 ± 0.046 | 1.035 ± 0.0071 | 0.991 ± 0.042 | 0.969 ± 0.0085
CC(C)CCC[C@@H](C)[C@H]1CC[C@H]2[C@@H]3CC=C4CC(=O)CC[C@]4(C)[C@H]3CC[C@]12C | 1 ± 0.026 | 1.015 ± 0.0071 | 1.03 ± 0.048 | 0.979 ± 0.13 | 0.974 ± 0.19
c1ccc([C@H]2CN3CCSC3=N2)cc1 | 1.01 | 0.943 ± 0.11 | 1.02 ± 0.048 | 0.943 ± 0.043 | 0.947 ± 0.066
CCCc1nc(C)c2c(O)nc(-c3cc(S(=O)(=O)N4CCN(CC)CC4)ccc3OCC)nn12 | 0.948 ± 0.022 | 1.02 ± 0.061 | 0.9505 ± 0.005 | 1.05 ± 0.021 | 1.07 ± 0.042
NC(=O)c1ccccc1O | 1.07 ± 0.014 | 0.991 ± 0.056 | 0.972 ± 0.014 | 0.993 ± 0.096 | 0.81 ± 0.12
Cc1cccc(C(=O)O)c1O | 1.02 ± 0.039 | 0.934 ± 0.078 | 0.96 ± 0.0099 | 0.869 ± 0.12 | 0.922 ± 0.059
CNCCCN1c2ccccc2CCc2ccccc21 | 0.994 ± 0.023 | 0.933 ± 0.013 | 0.909 ± 0.041 | 0.868 ± 0.035 | 0.934 ± 0.045
COC(=O)Nc1nc2cc([S+]([O-])c3ccccc3)ccc2[nH]1 (stereo not given) | 0.921 ± 0.093 | 0.869 ± 0.054 | 1.01 ± 0.08 | 0.983 ± 0.052 | 0.885 ± 0.12
C#C[C@]1(O)CC[C@H]2[C@@H]3CCc4cc(O)ccc4[C@H]3CC[C@@]21C | 0.934 ± 0.016 | 0.972 ± 0.054 | 0.9755 ± 0.0092 | 1.08 ± 0.078 | 1.04 ± 0.021
CCCCC(=O)O[C@]1(C(=O)CO)[C@@H](C)C[C@H]2[C@@H]3CCC4=CC(=O)C=C[C@]4(C)[C@@]3(F)[C@@H](O)C[C@@]21C | 1.04 ± 0.021 | 1.15 ± 0.028 | 0.987 ± 0.047 | 0.868 ± 0.011 | 0.942 ± 0.22
CC(C)(C)NC[C@H](O)COc1nsnc1N1CCOCC1 | 0.966 ± 0.045 | 0.992 ± 0.17 | 0.9705 ± 0.0092 | 0.971 ± 0.084 | 1.04 ± 0.042
CC(C)CCCCCCCCC1CC(=O)NC(CCC(=O)O)C(=O)NC(CC(C)C)C(=O)NC(CC(C)C)C(=O)NC(C(C)C)C(=O)NC(CC(=O)O)C(=O)NC(CC(C)C)C(=O)NC(CC(C)C)C(=O)O1 (stereo not given) [Surfactin B1] | 0.959 ± 0.072 | 0.925 ± 0.018 | 0.962 ± 0.038 | 0.92 ± 0.21 | 1.01 ± 0.015
Cn1c(=O)[nH]c2[nH]cnc2c1=O | 1.02 ± 0.042 | 1.04 ± 0.14 | 1.04 ± 0.072 | 0.964 ± 0.011 | 0.992 ± 0.025
COc1ccc(C(Cl)=C(c2ccc(OC)cc2)c2ccc(OC)cc2)cc1 | 1.01 ± 0.044 | 1.12 ± 0.05 | 0.978 ± 0.032 | 0.915 ± 0.19 | 0.877 ± 0.17
NC1=NCCN1CC(=O)O | 0.897 ± 0.036 | 1.03 ± 0.072 | 0.976 ± 0.0014 | 1.06 ± 0.094 | 0.985 ± 0.016
COC(=O)C[C@H]1C(C)(C)C(=O)[C@@H]2CC3C4=CC(=O)O[C@@H](c5ccoc5)[C@]4(C)CC[C@@H]3[C@@]1(C)C2=O (stereo not given in full) | 0.924 ± 0.0042 | 1.01 ± 0.06 | 0.957 ± 0.03 | 1.04 ± 0.014 | 0.866 ± 0.062
CC(C)Cc1ccc(C(C)C(=O)O)cc1 (stereo not given) | 0.962 ± 0.082 | 1.04 ± 0.028 | 1.04 ± 0.068 | 1.03 ± 0.021 | 1.06 ± 0.028
CC(CCc1ccccc1)NCC(O)c1ccc(O)c(C(N)=O)c1 (stereo not given) | 1.01 ± 0.12 | 1.08 ± 0.014 | 0.943 ± 0.044 | 0.935 ± 0.012 | 0.939 ± 0.046
Cc1c(NC(=O)c2cccnc2)c(=O)n(-c2ccccc2)n1C | 1.01 | 1.1 ± 0.042 | 0.981 ± 0.015 | 1.06 ± 0.17 | 1 ± 0.037
O=c1cc(CO)occ1O [Kojic acid (Biofocus)] | 0.943 ± 0.08 | 1.02 ± 0.083 | 0.994 ± 0.093 | 1.21 ± 0.13 | 1.12 ± 0.035
CC1(C)[C@@H](O[C@H]2O[C@H](C(=O)O)[C@@H](O)[C@H](O)[C@H]2O[C@@H]2O[C@H](C(=O)O)[C@@H](O)[C@H](O)[C@H]2O)CC[C@]2(C)[C@H]3C(=O)C=C4[C@@H]5C[C@@](C)(C(=O)O)CC[C@]5(C)CC[C@@]4(C)[C@]3(C)CC[C@@H]12 | 1.04 ± 0.042 | 1.14 | 1.02 ± 0.03 | 1.22 ± 0.13 | 1.16 ± 0.092
C=C1c2c(Cl)ccc(O)c2C(=O)C2=C(O)[C@]3(O)C(=O)C(C(N)=O)=C(O)[C@@H](N(C)C)[C@@H]3[C@@H](O)[C@H]12.O=C(O)c1cc(S(=O)(=O)O)ccc1O | 1.05 ± 0.021 | 1.02 ± 0.042 | 1.005 ± 0.0071 | 1.05 ± 0.25 | 0.893 ± 0.062
O=C(O)c1ccc(S(=O)(=O)N(Cl)Cl)cc1 | 0.936 ± 0.027 | 1 ± 0.028 | 0.8755 ± 0.0078 | 0.937 ± 0.052 | 0.876 ± 0.03
CC(=O)NCCCS(=O)(=O)O | 1.03 ± 0.091 | 1.03 ± 0.028 | 1.025 ± 0.0071 | 1.12 ± 0.11 | 1.06 ± 0.071
C=C[C@@H](C1=CC(=O)C(OC)=C(OC)C1=O)c1ccccc1 | 0.903 ± 0.0057 | 0.856 ± 0.11 | 1.08 ± 0.014 | 0.712 ± 0.033 | 0.907 ± 0.023
CC(=O)O[C@@H]1CC2C(C)(C)[C@H](O)C=C[C@]2(C)C2CC[C@@]3(C)[C@H](c4ccoc4)OC(=O)C4OC43[C@@]21C (stereo not given in full) | 1.05 ± 0.064 | 1.08 ± 0.092 | 1.06 ± 0.028 | 0.97 ± 0.042 | 0.926 ± 0.1
